# Data reported in the supplement of paper PMC8728848.
# About 410 targets per protein were measured; listed, in parts, are those with the strongest signals and a random draw of the rest.
# Key:
# Test in all cases: glycan array binding signal (z-score within array); higher = stronger binding
# Details in all cases: glycan notation: IUPAC condensed, linker removed
# Fuc(a1-2)Gal(b1-4)Glc = biological target: Fuc(a1-2)Gal(b1-4)Glc
# Outline: (§1)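 Columns mapping to the same glycan were averaged after glycan names were converted to IUPAC-condensed notation. The data come from 3228 arrays in the Consortium for Functional Glycomics database, limited to those with an available protein sequence. Binding is reported as a within-array Z-score averaged across arrays of one protein sequence and across linkers.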
# [1] = biological target: Fuc(a1-2)[Gal(a1-3)]Gal(b1-4)Glc
# Outline: as §1
# Fuc(a1-3)GlcNAc = biological target: Fuc(a1-3)GlcNAc
# Outline: as §1
# [2] = biological target: Fuc(a1-3)[Gal3S(b1-4)]GlcNAc
# Outline: as §1
# Gal(a1-4)Gal(b1-4)Glc = biological target: Gal(a1-4)Gal(b1-4)Glc
# Outline: as §1
# Gal(b1-3)Gal(b1-4)GlcNAc = biological target: Gal(b1-3)Gal(b1-4)GlcNAc
# Outline: as §1
# [3] = biological target: Gal(b1-3)GlcNAc(b1-2)Man(a1-3)[Gal(b1-3)GlcNAc(b1-2)Man(a1-6)]Man(b1-4)GlcNAc(b1-4)GlcNAc
# Outline: as §1
# [4] = biological target: Gal(b1-4)GalNAc(b1-3)[Fuc(a1-2)]Gal(b1-4)GlcNAc
# Outline: as §1
# [5] = biological target: Gal(b1-4)GlcNAc(b1-2)Man(a1-3)[Gal(b1-4)GlcNAc(b1-2)Man(a1-6)]Man(b1-4)GlcNAc(b1-4)GlcNAc
# Outline: as §1
# Gal3S(b1-4)GlcNAc = biological target: Gal3S(b1-4)GlcNAc
# Outline: as §1
# Gal3S4S(b1-4)GlcNAc = biological target: Gal3S4S(b1-4)GlcNAc
# Outline: as §1
# Glc(a1-6)Glc(a1-6)Glc = biological target: Glc(a1-6)Glc(a1-6)Glc
# Outline: as §1
# GlcA(b1-3)GlcNAc = biological target: GlcA(b1-3)GlcNAc
# Outline: as §1
# [6] = biological target: GlcNAc(b1-3)[GlcNAc(b1-6)]Gal(b1-4)GlcNAc
# Outline: as §1
# [7] = biological target: GlcNAc(b1-3)[GlcNAc(b1-6)]GalNAc
# Outline: as §1
# [8] = biological target: GlcNAc(b1-4)Gal(b1-4)GlcNAc
# Outline: as §1
# Kdn(a2-3)Gal(b1-4)GlcNAc = biological target: Kdn(a2-3)Gal(b1-4)GlcNAc
# Outline: as §1
# [9] = biological target: Man(a1-2)Man(a1-2)Man(a1-6)[Man(a1-3)]Man
# Outline: as §1
# [10] = biological target: Man(a1-2)Man(a1-6)[Man(a1-3)]Man(a1-6)[Man(a1-2)Man(a1-2)Man(a1-3)]Man
# Outline: as §1
# [11] = biological target: Neu5Ac(a2-3)Gal(b1-3)GlcNAc(b1-3)Gal(b1-3)GlcNAc
# Outline: as §1
# [12] = biological target: Neu5Ac(a2-3)Gal(b1-4)GlcNAc(b1-3)Gal(b1-4)GlcNAc(b1-3)Gal(b1-4)GlcNAc
# Outline: as §1
# [13] = biological target: Neu5Ac(a2-3)Gal(b1-4)GlcNAc(b1-3)Gal(b1-4)[Fuc(a1-3)]GlcNAc
# Outline: as §1
# [14] = biological target: Neu5Ac(a2-3)Gal(b1-4)[Fuc(a1-3)]GlcNAc
# Outline: as §1
# [15] = biological target: Neu5Ac(a2-3)Gal6S(b1-4)[Fuc(a1-3)]GlcNAc
# Outline: as §1
# [16] = biological target: Neu5Ac(a2-6)Gal(b1-4)GlcNAc(b1-2)Man(a1-3)[Gal(b1-4)GlcNAc(b1-2)Man(a1-6)]Man(b1-4)GlcNAc(b1-4)GlcNAc
# Outline: as §1
# [17] = biological target: Neu5Ac(a2-6)Gal(b1-4)GlcNAc(b1-2)Man(a1-3)[Neu5Ac(a2-6)Gal(b1-4)GlcNAc(b1-2)Man(a1-6)]Man(b1-4)GlcNAc(b1-4)GlcNAc
# Outline: as §1
# [18] = biological target: Neu5Ac(a2-6)Gal(b1-4)GlcNAc(b1-3)Gal(b1-4)[Fuc(a1-3)]GlcNAc(b1-3)Gal(b1-4)[Fuc(a1-3)]GlcNAc
# Outline: as §1
# [19] = biological target: Neu5Gc(a2-3)Gal(b1-3)[Fuc(a1-4)]GlcNAc
# Outline: as §1
binder,measurement,setting,value
BDCA2 ex-domain (Homo sapiens) (protein) MASHHHHHHIEGRGLNDIFEAQKIEWHESLVPRGSCPTPWTSFQSSCYFISTGMQSWTKSQKNCSVMGADLVVINTREEQDFIIQNLKRNSSYFLGLSDPGGRRHWQWVDQTPYNENVTFWHSGEPNNLDERCAIINFRSSEEWGWNDIHCHVPQKSICKMKKIY,glycan array binding signal (z-score),Fuc(a1-2)Gal(b1-4)Glc,-0.318
same,glycan array binding signal (z-score),[1],-0.022
same,glycan array binding signal (z-score),Fuc(a1-3)GlcNAc,-0.3
same,glycan array binding signal (z-score),[2],-0.204
same,glycan array binding signal (z-score),Gal(a1-4)Gal(b1-4)Glc,0.336
same,glycan array binding signal (z-score),Gal(b1-3)Gal(b1-4)GlcNAc,-0.245
same,glycan array binding signal (z-score),[3],8.6
same,glycan array binding signal (z-score),[4],-0.375
same,glycan array binding signal (z-score),[5],13.2
same,glycan array binding signal (z-score),Gal3S(b1-4)GlcNAc,-0.181
same,glycan array binding signal (z-score),Gal3S4S(b1-4)GlcNAc,1.81
same,glycan array binding signal (z-score),Glc(a1-6)Glc(a1-6)Glc,-0.187
same,glycan array binding signal (z-score),GlcA(b1-3)GlcNAc,-0.1
same,glycan array binding signal (z-score),[6],-0.208
same,glycan array binding signal (z-score),[7],-0.347
same,glycan array binding signal (z-score),[8],0.139
same,glycan array binding signal (z-score),Kdn(a2-3)Gal(b1-4)GlcNAc,0.619
same,glycan array binding signal (z-score),[9],-0.128
same,glycan array binding signal (z-score),[10],-0.559
same,glycan array binding signal (z-score),[11],-0.143
same,glycan array binding signal (z-score),[12],1.33
same,glycan array binding signal (z-score),[13],0.601
same,glycan array binding signal (z-score),[14],-0.385
same,glycan array binding signal (z-score),[15],-0.35
same,glycan array binding signal (z-score),[16],2.93
same,glycan array binding signal (z-score),[17],-0.101
same,glycan array binding signal (z-score),[18],0.319
same,glycan array binding signal (z-score),[19],-0.317
